Assay results: PubChem BioAssay AID368 (University of Pittsburgh Molecular Library Screening Center, 2006)
The whole screen tested about 65,000 compounds, of which about 85 (0.1%) were called active. Rule as the data show it: active = inhibition above about 50%; inactive = the rest. This excerpt belongs to a sample that is enriched for actives.

What follows are compounds tested against M-phase inducer phosphatase 2 (Homo sapiens) (UniProt P30305) (assay: human Cdc25B tyrosine phosphatase blockers – biochemical, OMFP fluorescence, catalytic domain, primary screen (AID 368)). Conditions: recombinant Cdc25B, OMFP fluorescence Ex485/Em525; hits give high values;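 compounds tested at 10 µM final in the well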.
Sequence of M-phase inducer phosphatase 2 (Homo sapiens) (P30305 whole entry, looked up, the tested form may be a part): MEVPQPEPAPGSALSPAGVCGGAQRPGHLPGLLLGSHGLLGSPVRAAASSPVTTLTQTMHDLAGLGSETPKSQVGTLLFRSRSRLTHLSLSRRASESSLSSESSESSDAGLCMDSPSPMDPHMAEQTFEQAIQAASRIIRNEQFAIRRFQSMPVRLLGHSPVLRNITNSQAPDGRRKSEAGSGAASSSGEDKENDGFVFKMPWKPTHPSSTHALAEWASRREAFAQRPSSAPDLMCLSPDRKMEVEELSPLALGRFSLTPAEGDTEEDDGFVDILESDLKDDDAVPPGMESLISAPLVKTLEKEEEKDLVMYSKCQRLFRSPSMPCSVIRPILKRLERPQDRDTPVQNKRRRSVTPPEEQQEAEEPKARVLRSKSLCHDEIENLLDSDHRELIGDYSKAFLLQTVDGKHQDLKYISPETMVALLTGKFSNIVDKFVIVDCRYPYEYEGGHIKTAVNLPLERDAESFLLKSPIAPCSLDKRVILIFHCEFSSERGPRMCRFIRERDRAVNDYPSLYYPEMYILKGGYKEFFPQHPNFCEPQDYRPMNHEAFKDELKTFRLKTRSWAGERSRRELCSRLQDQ

| Structure (SMILES) | inhibition |
| --- | --- |
| CC(=O)Nc1ccc(NS(=O)(=O)c2cc(C)sc2C)cc1 | 7.75% (inactive) |
| COc1ccc(-c2noc(-c3cccc(OC)c3OC)n2)cc1OC | -12.3% (inactive) |
| Cc1ccc(C)c(N(CC(=O)NCc2ccco2)C(=O)CCC(=O)Nc2ccccn2)c1 | 0.139% (inactive) |
| CC(C)Cc1cc(C(=O)NCCc2ccccc2)no1 | -7.12% (inactive) |
| Cc1ccc2c(CSc3nncs3)cc(=O)oc2c1 | -6.44% (inactive) |
| COCCNC(=O)C(c1ccc(C)o1)N(Cc1cccs1)C(=O)c1snc(C(N)=O)c1N (stereo unspecified) | -5.11% (inactive) |
| CCCc1nc(N)nc2c1C(=O)CC(C)(C)C2 | -1.09% (inactive) |
| O=C(NC1CC2CCCC(C1)N2C(=O)N1CCCCC1)C1CCCCC1 (stereo unspecified) | 0.205% (inactive) |
| O=C(C1CCN(c2nnc(-n3cccc3)s2)CC1)N1CCc2ccccc2C1 | -4.75% (inactive) |
| CCn1ncc(C2=NOC(C(=O)N3CCN(c4ccccc4)CC3)C2)c1C (stereo unspecified) | -17.4% (inactive) |
| CCOc1ccc(CCNC(=O)C(CC)n2nc(C)n3c(cc4sccc43)c2=O)cc1OCC (stereo unspecified) | -12.3% (inactive) |
| O=C(CN1C(=O)C2C3C=CC(C3)C2C1=O)NCC1COc2ccccc2O1 (stereo unspecified) | -2.93% (inactive) |
| CCOC(=O)N1CCN(CC(=O)c2c(C)[nH]c3ccccc23)CC1 | 60% (active) |
| CC(=O)c1c(C)c[nH]c1C | -2.46% (inactive) |
| CCOC(=O)Cn1c(N)c(C(=O)OC)sc1=S | -11% (inactive) |
| C/C(=C(\C#N)C(=O)NCCCN1CCOCC1)N(C)C | -7.37% (inactive) |
| O=C(CSc1nnc(-c2cccnc2)n1Cc1ccco1)c1ccc(Cl)c(Cl)c1 | 8.97% (inactive) |
| O=C(NC1=NCCS1)c1ccc(Cl)s1 | 1.03% (inactive) |
| CC1CN(C2CCN(C(=O)COc3ccccc3)CC2)CC(C)O1 (stereo unspecified) | -13.1% (inactive) |
| O=S(=O)(/C=C/c1ccccc1)NCCc1ccccn1 | 102% (active) |
| CCOC(=O)c1c(C)[nH]c(C(=O)NCc2ccccc2OC)c1C | 0.611% (inactive) |
| O=C(N1CCOCC1)N(Cc1ccccc1)c1ccccn1 | -13.1% (inactive) |
| Cc1ccsc1C(C(=O)NC1CCCCC1)N(C(=O)Cc1cccs1)C1CC1 (stereo unspecified) | 4.04% (inactive) |
| Cc1noc(/C=C/N(C)C)c1S(=O)(=O)N1CCCC(C(=O)NCc2ccco2)C1 (stereo unspecified) | -8.56% (inactive) |

| Structure (SMILES) | inhibition |
| --- | --- |
| C=CCNC(=O)C1CC=CCC1C(=O)O (stereo unspecified) | -12.3% (inactive) |
| O=S(=O)(c1cccc(-c2nnc(SC(F)F)n2-c2ccccc2)c1)N1CCCCC1 | 10.3% (inactive) |
| COCCNC(=O)CN(C(=O)CCC(=O)Nc1cc(C)on1)c1ccc(C)cc1C | 11.4% (inactive) |
| CCOc1cc(NC(=O)c2ccco2)c(OCC)cc1NC(=O)COc1ccccc1 | 2.37% (inactive) |
| COc1cccc(N(CC(=O)Nc2cccc(F)c2)S(C)(=O)=O)c1 | -4.86% (inactive) |
| CCOC(=O)c1ccn(-c2nc(-c3ccco3)cc(C(F)(F)F)n2)n1 | -12.2% (inactive) |
| CC1CN(c2cc(=O)n(Cc3ccc(F)cc3)c(=O)[nH]2)CC(C)O1 (stereo unspecified) | -7.48% (inactive) |
| COc1ccc(C)cc1NC(=O)c1[nH]c(C)c(C(C)=O)c1C | -7.67% (inactive) |
| CC(=O)c1cc2c(cc1N)OCO2 | 5.42% (inactive) |
| CCOC(=O)c1[nH]c2c(c1C)C(=O)CC(c1ccc(N(C)C)cc1)C2 (stereo unspecified) | -8.71% (inactive) |
| CC1(N2CCOCC2)CC2(O)C(=[N+]1[O-])CCc1nonc12 (stereo unspecified) | -12.9% (inactive) |
| COc1ccc(S(=O)(=O)N(CCCN2CCCC2=O)Cc2cc3c(C)ccc(C)c3[nH]c2=O)cc1 | 4.58% (inactive) |
| O=C(Cn1c(-c2ccc(Cl)cc2)noc1=O)N1CCN(c2ccccc2F)CC1 | -5.95% (inactive) |
| CCCOc1ccc(C2C(C(=O)c3ccc(C)o3)=C(O)C(=O)N2CCCn2ccnc2)cc1 (stereo unspecified) | -1.79% (inactive) |
| Fc1cc(F)c2nc(N3CCOCC3)sc2c1 | 0.504% (inactive) |
| O=C(OCC(=O)c1cccs1)C1=COCCO1 | -13.5% (inactive) |
| Cc1ccc(N)cc1-n1c(C)ccc1C | 1.36% (inactive) |
| Fc1ccccc1C(c1nnnn1Cc1ccc2c(c1)OCO2)N1CCN(Cc2ccccc2)CC1 (stereo unspecified) | -4.84% (inactive) |
| O=C(Nc1cccc(C(=O)N2CCCC2)c1)c1ccccc1 | -4.63% (inactive) |
| O=C(Cc1ccccc1)n1nc(-c2ccccc2)nc1NCc1ccco1 | -11.6% (inactive) |
| Fc1ccccc1CCNc1nnnn1-c1ccccc1 | 0.973% (inactive) |
| Nc1ccc(SCCN2C(=O)c3ccccc3C2=O)cc1 | 3.47% (inactive) |
| CCOC(=O)N1CCC(NC(=O)CN2C(=O)COc3ccc(C(C)(C)C)cc32)CC1 | -4.53% (inactive) |
| CC(C)C(c1nnnn1C1CCCC1)N1CCN(c2ccccc2F)CC1 (stereo unspecified) | -10.2% (inactive) |

| Structure (SMILES) | inhibition |
| --- | --- |
| Cc1ccc(S(=O)(=O)N2C3C=CC(C3)C2C(=O)O)cc1 (stereo unspecified) | -0.599% (inactive) |
| CCCc1cc(=O)oc2c(C)c(O)c(CN3CCCCC3)cc12 | -7.47% (inactive) |
| COC(=O)c1ccc(NC(=O)CN(c2ccc(C)cc2)S(=O)(=O)c2c(C)n[nH]c2C)cc1 | 5.5% (inactive) |
| NC(=O)CSC1=Nc2ccccc2C2=NC(CCC(=O)NCc3ccc(F)cc3)C(=O)N12 (stereo unspecified) | -3.7% (inactive) |
| Cc1csc(NC(=O)NC2(C(F)(F)F)Oc3ccccc3O2)n1 | -7.31% (inactive) |
| O=c1cc(CSc2ccc(Cl)cc2)nc(N2CCOCC2)[nH]1 | 7.35% (inactive) |
| O=C(c1ccco1)N1CCN=C1SCc1cccc(Cl)c1 | -9.08% (inactive) |
| O=C(CCCn1c(=O)oc2ccccc21)Nc1cccnc1 | -11.7% (inactive) |
| Cc1ccc(S(=O)(=O)N2CCC(C(=O)OCC(=O)N3CC(=O)Nc4ccccc43)CC2)cc1 | -6.66% (inactive) |
| O=C(c1ccccc1)c1ccc2nc(N3CCCCC3)c3nncn3c2c1 | -11.8% (inactive) |
| CC1CCCCC1NC(=O)CSc1nnc(N)s1 (stereo unspecified) | -11.7% (inactive) |
| CCC1SC2=NCCN2C1(O)c1ccc(Cl)cc1 (stereo unspecified) | 1.15% (inactive) |
| Cc1cc(C)cc(NC(=O)N2CCC(NC(=O)c3ccc(F)cc3)CC2)c1 | 5.11% (inactive) |
| O=C1CCCc2c1[nH]c1ccc(Br)cc21 | 5.28% (inactive) |
| CC(=O)N1CCN(C(=O)Nc2cccc(C(F)(F)F)c2)CC1 | -11.9% (inactive) |
| CC1CCCC(N2CCN(C(=O)c3ccc(F)cc3)CC2)C1 (stereo unspecified) | -7.26% (inactive) |
| CCCOc1ccc(CN(CCO)CCO)cc1C(=O)OC | 1.99% (inactive) |
| COc1ccccc1NC(=O)CSc1nnc(Cn2nnc(-c3ccccc3)n2)n1-c1ccccc1 | -10.9% (inactive) |
| c1ccc(CSc2nnc(-c3ccco3)n2Cc2ccccc2)cc1 | -11.9% (inactive) |
| COc1ccc(-n2nc3c(c2NC(=O)Cc2cccc(C)c2)CS(=O)C3)cc1 (stereo unspecified) | -6.02% (inactive) |
| O=C(Nc1ccc2c(c1)nc1n2CCCCC1)c1cc(S(=O)(=O)N2CCOCC2)ccc1Cl | 7.55% (inactive) |
| COc1cc(-c2nc(S(=O)(=O)c3ccc(Cl)cc3)c(N(C)C)o2)cc(OC)c1OC | -3.74% (inactive) |
| N#Cc1ccc(COC(=O)Cn2nnc(-c3ccccc3)n2)cc1 | -19.8% (inactive) |
| Cc1ncc(CC(=O)n2cc(C(=O)c3cc(Cl)ccc3O)cn2)s1 | -7.5% (inactive) |

| Structure (SMILES) | inhibition |
| --- | --- |
| O=C(CC(NS(=O)(=O)c1ccc(Cl)cc1)c1ccco1)NC1CCCC1 (stereo unspecified) | -20.3% (inactive) |
| Cc1ccnc(N2CCCC(C(=O)Nc3cc(F)ccc3C)C2)n1 (stereo unspecified) | 12.7% (inactive) |
| Cc1ccc(C(c2nnnn2CS(=O)(=O)c2ccc(C)cc2)N2CCC(C(N)=O)CC2)cc1 (stereo unspecified) | -6.28% (inactive) |
| COc1cccc(N(C(=O)c2ccn[nH]2)C2(C(=O)Nc3c(C)cccc3C)CCCCC2)c1 | 4.58% (inactive) |
| O=C(NC1(C(F)(F)F)N=C2SCCN2C1=O)c1ccco1 (stereo unspecified) | 0.794% (inactive) |
| COc1ccc(C(=O)c2oc3ccc(Br)cc3c2NC(C)=O)cc1 | 1.8% (inactive) |
| CC(Nc1nc(N2CCCC2)nc2ccccc12)c1ccccc1 (stereo unspecified) | -6.08% (inactive) |
| Cc1cc(C(F)(F)F)nn1-c1nc(-c2ccco2)cc(C(F)(F)F)n1 | -12.3% (inactive) |
| O=C(O)CC(Cn1cnnn1)c1ccccc1 (stereo unspecified) | -6.9% (inactive) |
| COc1ccccc1C1/C(=C(/O)c2ccc(OC(C)C)cc2)C(=O)C(=O)N1c1cc(C)on1 (stereo unspecified) | 22% (inactive) |
| O=C(C1=C(O)C(=O)N(Cc2ccccc2)C1c1cccnc1)c1ccco1 (stereo unspecified) | -7.28% (inactive) |
| COc1ccc(C(=O)NCc2cn3ccccc3n2)cc1 | 8.6% (inactive) |
| COCCNC(=O)CSc1nc2c(n1-c1ccccc1)CCCC2 | -0.327% (inactive) |
| CCOC(=O)CNC(=O)CN1C(=O)CCSc2ccccc21 | -0.999% (inactive) |
| O=c1c2ccccc2oc2nc3n(c(=O)c12)CCCS3 | -1.25% (inactive) |
| CC1CCCC(C)N1C(=O)CN1CCN(c2nc(-c3ccc(F)cc3)cs2)CC1 (stereo unspecified) | -8.69% (inactive) |
| COc1ccc(S(=O)(=O)N(C)CC(=O)Nc2ccc3c(c2)OCCO3)cc1OC | -5.79% (inactive) |
| O=S(=O)(NCc1ccccn1)c1ccc(F)cc1 | -7.59% (inactive) |
| CC(=O)Nc1ccc(S(=O)(=O)NCCc2ccccc2)cc1 | -7.41% (inactive) |
| CC(C)c1ccc(N2CC(C(=O)Nc3nccs3)CC2=O)cc1 (stereo unspecified) | 3.74% (inactive) |
| O=S(=O)(Nc1ccc2nc(-c3ccco3)[nH]c2c1)c1ccccc1 | -8.83% (inactive) |
| O=S(=O)(Nc1ccccc1N1CCOCC1)c1ccc(Cl)s1 | -16% (inactive) |
| COc1cccc2c(C)c(C(=O)O)[nH]c12 | 50.5% (active) |
| O/N=C(\c1ccc2c(c1)OCCO2)C1CCCCC1 | -1.56% (inactive) |
